Rows were chosen to be rich in hits. Some 21% of all compounds tested hit in one or more screens of this group.
HCV inhibitor: inhibitors of hepatitis C virus infection. actives 3.4% (n = 340,000). Potency, µM (titrated, usually from 41.8 µM), for the others: top-dose activity change, negative = inhibition, most hits filed as inhibitors. Huh7.5.1 HCVcc-Cre infection, luciferase reporter, 44 h. AID 651820; further: potency means the concentration at half of the fitted maximal effect; on the % scale 0 is the no-effect control and ±100 the full control effect
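Infectious HCVcc-Cre (~0.5 moi) was added to cells just after compound, with cells seeded 4 h earlier at 1,000 per well. Luciferase activity after 44 h culture reported infection; substrate was incubated 15 min at room temperature before reading.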
HCMV inh: inhibitors of human cytomegalovirus | HFF cells, HCMV-luciferase reporter, 72 h; hits give low values | activity change, negative = inhibition, % at 57.5 µM | actives 4.5% (n = 410,000) | AID 1259415; in the data active means activity change below about -60%; inconclusive means no clear call, values can overlap the other calls; inactive means above about -39%; further: on the % scale 0 is the no-effect control and ±100 the full control effect
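Steps: HFFs plated, 16 h 37C; compounds added; HCMV-luciferase added to MOI 1 PFU/cell; 72 h 37C; OneGlo reagent, 5 min room temperature; luminescence read, normalized to controls.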
Shiga inhibitor: blocks Shiga toxin action in Vero cells | Vero cells, Shiga toxin protein synthesis inhibition reporter | inhibition, % at 38.7 µM | actives 9.2% (n = 290,000) | AID 2315; in the data active means inhibition mostly above about 28%, no sharp cut-off; inactive means mostly below about 43%; further: 0% is about no effect
Pf growth 96h: P. falciparum growth inhibition at 96 hours. P. falciparum luciferase reporter growth, 96 h. Potency, µM (titrated, usually from 28.7 µM), for inactives: at the highest dose activity change, negative = inhibition, actives largely listed as inhibitors. actives 6.9% (n = 320,000). AID 504834; further: potency means the concentration at half of the fitted maximal effect; on the % scale 0 is the no-effect control and ±100 the full control effect
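Compounds incubated with erythrocytes infected by luciferase-expressing P. falciparum (2% hematocrit, 0.05% parasitemia final) for 96 hours, 37 C in 5% CO2. Growth inhibition scored as decreased luciferase luminescence.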
Pf growth 48h: P. falciparum growth inhibition at 48 hours (one generation); P. falciparum luciferase growth in erythrocytes, 48 h; Potency, µM (doses to about 28.7 µM), without a hit: top-dose activity change, negative = inhibition, most hits filed as inhibitors; actives 5.9% (n = 310,000); AID 504832; further: potency means the concentration at half of the fitted maximal effect; on the % scale 0 is the no-effect control and ±100 the full control effect
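Compounds are pin-transferred into medium, infected erythrocytes (2% hematocrit, 0.1% parasitemia final) are added, and plates sit one parasite generation at 37 C in 5% CO2. Detection reagent is then added and luminescence measured.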
Cycloheximide cs: counter-screen hit for Shiga toxin inhibitors, cycloheximide. actives 12% (n = 300,000). cell reporter, cycloheximide protein synthesis inhibition counterscreen. max response, %; in the data active means max response mostly above about 13%, no sharp cut-off; inactive means mostly below about 14%; further: read at 38.3 µM for the half of the compounds with a filed dose; 0% is about no effect
* marks the source's active call; other numbers are inactive results; u = inconclusive; x = not tested or not shown; + = active, no number; ! = not confirmed by another sample; [ ] = another dose, or the depositor's remark. Unless noted, the call rests on the fitted dose curve; in most records, active means well fitted inhibition curve with a large enough effect; inconclusive means small, poorly fitted or top-dose-only effect, or another doubt; inactive means no such curve, though single readings can be large or run the other way.

SMILES | HCV inhibitor | HCMV inh | Shiga inhibitor | Pf growth 96h | Pf growth 48h | Cycloheximide cs
CCOC(=O)C1=CCN(S(=O)(=O)c2ccc(Cl)cc2)C1c1ccccc1 (stereo unspecified) | x | -26.0 | x | x | x | x
CC(=O)c1ccc(NC(=S)N2CCCC2)cc1 | 9.8% | 28.2 | 29.9 | u | 41.8% | 17.5*
O=C(C1CC1)N1CCC(c2nc(-c3ccc(S(=O)(=O)NCC4CCCO4)cc3)no2)CC1 (stereo unspecified) | u | -96.5* | -5.5 | -17.6% | 9.28µM* | -1.3
O=C(NCc1ccco1)C1=COC2=NC(=O)N(Cc3ccccc3)CCN12 | x | -8.3 | x | x | x | x
Cc1c2cnn(CC(=O)O)c(=O)c2c(C)n1Cc1ccccc1 | 16.8% | 29.7 | -12.6 | -88.8% | x | -8.3
CCOc1ccc(NC(=S)Nc2ccc(C)c([N+](=O)[O-])c2)cc1 | -33.5% | 7.1 | -9.7 | 2.08µM* | x | -4.9
O=C(Nc1ccccc1)c1cc(C2CCCCN2S(=O)(=O)c2ccc(F)cc2F)on1 (stereo unspecified) | x | -2.3 | x | x | x | x
Clc1ccccc1CNc1ncnc2c1c(-c1ccccc1)cn2-c1ccccc1 | x | -27.5 | x | x | x | x
CCC(c1nnnn1CS(=O)(=O)c1ccc(C)cc1)N1CCN(c2nc3ccccc3s2)CC1 (stereo unspecified) | u | -64.0* | 24.2 | 9.2% | 8.28µM* | 16.3
COc1cccc(-c2ncnn2-c2sc3c(c2C#N)CCCCC3)c1OC | x | 2.4 | x | x | x | x
O=C(NCCO)C(=O)Nc1cc2c3c(c1)CCN3C(=O)CC2 | 2.6% | 26.7 | -4.2 | 33.5% | 38.5% | -3.8
COC(=O)c1ccc(Nc2nnc(-c3ccc(C)c(S(=O)(=O)NCC4CCCO4)c3)c3ccccc23)cc1 (stereo unspecified) | u | -28.7 | -1.6 | u | 7.38µM* | -0.7
N/N=C(\Cc1cscn1)c1ccc(O)cc1O | -1.6% | 0.0 | 80.2* | 0.0% | 8.5% | 36.3*
CSc1ccc(CN2CCCN(C)CC2)cc1 | 2.9% | 9.1 | -4.3 | 0.0% | 37.2% | 0.5
CCC(=O)c1ccc(N2CCCCCC2)c(F)c1 | -12.0% | u | 54.1* | -20.0% | 59.2% | 35.0*
CCn1nc(C)c(NC(=O)/C=C/c2ccc(OC)c(COc3ccc(Cl)cc3Br)c2)c1C | u | -63.9* | 1.7 | -23.3% | -8.2% | -0.2
CC(=O)c1cccc(NCC(=O)Nc2cccc(S(=O)(=O)N3CCCCC3)c2)c1 | u | -37.9 | x | u | u | x
Cc1cc(/C=N/NC(=O)c2c(Br)cnn2C)c(C)n1-c1cccc(Br)c1 | 7.7% | -65.5* | -3.7 | u | -28.8% | -0.9
COC(=O)c1ccc(Oc2nc(C)cc(Oc3ccccc3)n2)cc1 | 8.4% | -27.3 | -5.0 | 8.0% | u | -0.9
Cc1cccc(NC(=O)CSc2nc3ccccc3nc2N2CCCC2)c1 | u | u | 14.5 | 32.2% | u | 9.6
CC(C)(C)c1ccc(C(=O)c2c[nH]c(C(=O)NCCCn3ccnc3)c2)cc1 | -27.5% | 4.9 | 2.4 | 7.38µM* | 11.7µM* | 0.5
COc1ccc(NC(=O)c2c(Nc3ccccc3)sc(C(=O)c3ccc(F)cc3)c2N)cc1 | 6.31µM* | -83.0* | 39.3 | x | u | 7.2
CN(C)c1ccc(C=Nc2ccc(N(C)C)cc2)cc1 | -4.2% | -72.1* | 77.6* | -19.1% | u | 35.9*
O=C(CCl)Nc1cc(S(=O)(=O)N2CCCCCC2)ccc1Cl | 35.5µM* | -64.1* | -16.9 | u | -12.5% | -1.6
Nc1ccc(C(=O)NCC(=O)O)cc1 | 40.0% | 3.8 | x | 9.28µM*! | 11.7µM*! | x
SMILES | HCV inhibitor | HCMV inh | Shiga inhibitor | Pf growth 96h | Pf growth 48h | Cycloheximide cs
Cc1cc(C)cc(NC(=O)Cn2c(=O)n(Cc3ccco3)c(=O)c3oc4ccccc4c32)c1 | x | -30.1 | x | x | x | x
O=C(CN1CC[n+]2c(-c3cccs3)csc21)c1ccc(-c2ccccc2)cc1 | u | -33.9 | 29.7 | u | 13.1µM* | 9.1
N#CC(C(=O)c1ccccc1)=C1SCCS1 | 8.3% | 22.1 | 58.0* | 7.7% | 22.2% | 35.0*
C#CCn1c(=NC(=O)c2ccc(Cl)s2)sc2cccc(OC)c21 | -4.4% | 4.8 | 21.3 | 21.8% | u | 10.1
Cc1cc(Cl)ccc1NC(=O)c1cc2ccccn2n1 | x | 52.9 | x | x | x | x
Cc1ccc(C)c(Cn2c(=O)n(C)c(=O)c3sccc32)c1 | -7.2% | 10.1 | -15.4 | u | 2.5% | -2.2
C=C1C(=O)[C@]23C[C@H]1CCC2[C@@]1(C)C(C[C@@H]3O)[C@](C)(C(=O)OC)CC[C@@H]1O (stereo partly specified) | x | -101.9* | x | x | x | x
Cc1cccc(OCC(=O)Nc2ccc(Cl)c(-c3nc4ncccc4o3)c2)c1C | x | -23.0 | x | x | x | x
C[C@H](CO)N1C[C@H](C)[C@@H](CN(C)C(=O)Nc2ccc(C(F)(F)F)cc2)OCc2cn(nn2)CCCC1=O | x | -5.6 | x | x | x | x
CCC(C)(C)NC(=O)/C=C/c1cccs1 | 19.2% | 9.2 | 12.1 | 34.3% | 17.1% | 11.0*
COCCNc1ccc([N+](=O)[O-])cc1C(=O)NC1CCCc2ccccc21 (stereo unspecified) | 12.6µM* | 35.5 | 2.5 | u | u | -2.6
CCOC(=O)c1ccc2[nH]cc(C(C)=O)c(=O)c2c1 | 2.6% | -5.0 | -1.1 | 3.1% | 4.65µM* | -0.4
CCOc1ccc(C(=O)Nc2nnc(SCC(=O)NCC3CCCO3)s2)cc1 (stereo unspecified) | -10.1% | -25.0 | 48.0 | 28.7% | -17.9% | 37.6*
CCN(CC)S(=O)(=O)c1ccc(C)c(NC(=O)CNc2cccc(S(=O)(=O)N3CCCC3)c2)c1 | 10µM* | u | x | -17.1% | 11.7µM* | x
Cc1cccc(C(=O)Nc2ccccc2OCc2cc(=O)n3ccccc3n2)c1 | x | 24.9 | x | x | x | x
COc1ccc(NS(=O)(=O)c2cc(NC(=O)c3cccnc3Cl)ccc2N2CCCC2)cc1 | u | 10.4 | -5.5 | u | u | -3.5
CCn1cc(C(=O)Nc2ccc(C)c([N+](=O)[O-])c2)cn1 | -28.4% | 44.7 | + | 64.0% | 10.6% | 9.6
Cc1ccccc1NC(=O)c1cc2ccccn2n1 | u | 21.2 | 67.0* | 278.4% | 204.2% | 52.2*
COc1cccc(C2C3=C(N=c4s/c(=C\c5ccccc5O)c(=O)n42)c2ccccc2CC3)c1OC (stereo unspecified) | x | x | 19.6 | 2.94µM* | 1.85µM* | -1.7
CCC(=O)N1CCc2cc(S(=O)(=O)CCC(=O)O)ccc21 | 4.4% | 7.5 | -11.7 | 7.38µM* | 13.8% | -4.2
Cc1c2cnn(CC(=O)N3CCCCC3)c(=O)c2c(C)n1Cc1ccc(Cl)cc1 | x | -6.2 | x | x | x | x
Cc1cccc(C)c1-n1cccc1/C=C1\SC(=S)N(c2cccc(C(=O)O)c2)C1=O | -7.1% | 66.0 | 5.0 | -14.7% | 10.8% | 19.1
CCc1ccc(NC(=S)N2CCCCCCC2)cc1 | 4.6% | -16.3 | 67.9* | 116.4% | 126.6% | 55.8*
Cc1ccccc1NC(=O)OCc1ccccc1 | 1.2% | 47.2 | 59.3* | u | 32.6% | 27.8*
O=C(Nc1ccccc1)N(O)c1ccc(Cl)cc1 | 14.6% | 83.0 | 98.3* | -2.0% | 127.1% | 48.7*
CC(=O)Nc1ccc2nc(-c3cccn3C)[nH]c2c1 | 5.5% | 113.9 | x | 14.2% | 69.5% | 16.7*
